Over roughly 1,100 compounds, “Wnt reporter firefly/Renilla luciferase ratio relative to plate median” has its median near 1.1; the highest 2% begin near 1.6. Many of the other results were omitted from the sample, so the highest values are more common in it than they were.
System: HEK293T (UBE3A T485A transfected, BAR Wnt reporter)
Experiment: Wnt reporter firefly/Renilla luciferase ratio relative to plate median (fold (linear ratio)); higher = more Wnt/beta-catenin reporter activation
Settings: 24 h
Outline: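 Wnt activity (firefly/Renilla ratio) and cell health (raw Renilla) were read with Dual-Glo luciferase and median-centred plate by plate. HEK293T cells, at 4500 cells/well in white 384-well plates with DMEM plus 10% FBS at 37°C and 5% CO2, carried a transfected BAR firefly luciferase Wnt reporter, TK-Renilla and an expression plasmid. The chemicals were applied by robot at 0.01–100 uM for 24 h, beginning four hours after transfection, and results were averaged across four biological replicates.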

SMILES	Wnt reporter firefly/Renilla luciferase ratio (concentration: 0.1 uM)	Wnt reporter firefly/Renilla luciferase ratio (concentration: 1 uM)	Wnt reporter firefly/Renilla luciferase ratio (concentration: 10 uM)	Wnt reporter firefly/Renilla luciferase ratio (concentration: 100 uM)	Wnt reporter firefly/Renilla luciferase ratio (concentration: 0.01 uM)
O=C([O-])c1[nH]n(-c2ccc(S(=O)(=O)[O-])cc2)c(=O)c1/N=N/c1ccc(S(=O)(=O)[O-])cc1.[Na+].[Na+].[Na+] [FD&C Yellow 5]	1.26	0.877	1.26	1.86	–
O=c1c(O)c(-c2ccc(O)c(O)c2)oc2cc(O)cc(O)c12 [Quercetin]	1.1	1.09	1.38	–	–
CC1(C)C(=O)N(Br)C(=O)N1Br [1,3-Dibromo-5,5-dimethylhydantoin]	0.79	1.01	1.06	1.25	–
Cc1ccc(C)c(C)c1 [1,2,4-Trimethylbenzene]	0.982	0.965	0.884	1.09	–
C=CC(=C)CCC=C(C)C [Myrcene]	1.05	0.768	1.02	1.15	–
[Cl-].[Li+]	0.845	0.926	0.875	1.27	0.768
COCCOC[C@H](CC1(C(=O)N[C@H]2CC[C@@H](C(=O)O)CC2)CCCC1)C(=O)Oc1ccc2c(c1)CCC2 [Candoxatril]	1.15	1.05	1	0.894	–
C/C=C/c1ccc(OC)cc1 [(E)-Anethole]	1.22	0.971	1.15	1.58	–
CCCCc1oc2ccccc2c1C(=O)c1cc(I)c(OCCN(CC)CC)c(I)c1.Cl [Amiodarone hydrochloride]	1.18	1.09	1	1.11	–
Oc1ccc2ccccc2c1/N=N/c1ccccc1 [C.I. Solvent Yellow 14]	1.12	1.2	1.14	1.37	–
CC(=O)OC/C=C(\C)CCC=C(C)C [Geranyl acetate]	1.1	0.97	1.27	1.23	–
Cc1ncc([C@@H](CCCCCCc2ccc3c(n2)NCCC3)CC(=O)O)cn1	1.25	1.42	1.78	1.55	–
CCCCC(CC)COC(=O)CCCCCCCCC(=O)OCC(CC)CCCC (stereo unspecified) [Bis(2-ethylhexyl) decanedioate]	0.935	1.08	1.07	1.12	–
CS(=O)(=O)c1ccc([C@@H](CC2CCCC2)C(=O)Nc2cnccn2)cc1Cl	1.12	1.16	0.922	0.278	–
c1ccc2[nH]c(-c3cscn3)nc2c1 [Thiabendazole]	1.03	1.08	1.27	1.24	1.24
CCCCC(CC)CO (stereo unspecified) [2-Ethyl-1-hexanol]	0.976	0.988	1.62	0.964	–
O=c1[nH]c2ccc(S(=O)CCN3CCC(Cc4ccc(F)cc4)CC3)cc2o1 (stereo unspecified) [Besonprodil]	1.11	0.965	0.993	0.313	–
CCCCCCC(CCCCCCCCCCC(=O)OCC(COC(C)=O)OC(C)=O)OC(C)=O (stereo unspecified) [Grinstad Soft-N-Safe]	0.94	1.29	1.08	1.54	–
OCCNCCO [Diethanolamine]	1.17	0.992	1.4	2.49	–
O=C(O)c1cc(/N=N/c2ccc(S(=O)(=O)Nc3ccccn3)cc2)ccc1O [Sulfasalazine]	0.944	0.993	1.33	3.01	–

SMILES	Wnt reporter firefly/Renilla luciferase ratio (concentration: 0.1 uM)	Wnt reporter firefly/Renilla luciferase ratio (concentration: 1 uM)	Wnt reporter firefly/Renilla luciferase ratio (concentration: 10 uM)	Wnt reporter firefly/Renilla luciferase ratio (concentration: 100 uM)	Wnt reporter firefly/Renilla luciferase ratio (concentration: 0.01 uM)
CC(C)(C)c1cc(/C=C2\SC(=N)NC2=O)cc(C(C)(C)C)c1O.CS(=O)(=O)O [Darbufelone mesylate]	1.11	0.907	1.28	–	–
O=c1c(-c2ccc(O)cc2)coc2cc(O)ccc12 [Daidzein]	1.11	1.11	1.12	0.372	–
CC1(C)C(=O)N(Cl)C(=O)N1Cl [1,3-Dichloro-5,5-dimethylhydantoin]	0.845	0.849	0.887	1.63	–
CC/C(=C(/CC)c1ccc(O)cc1)c1ccc(O)cc1 [Diethylstilbestrol]	0.897	0.807	0.741	0.205	–
COc1cc(S(=O)(=O)[O-])c(C)cc1/N=N/c1c(O)ccc2cc(S(=O)(=O)[O-])ccc12.[Na+].[Na+]	1.19	1	1.45	2.21	–
Cc1cnc(-c2cnc(NCCNc3ccc(C#N)cn3)nc2-c2ccc(Cl)cc2Cl)[nH]1	1.5	5.86	128	–	1.03
NC(CCCP(=O)(O)O)C(=O)O (racemic)	1.19	0.925	0.918	1.69	1.35
C[C@]12CC[C@@H]3c4ccc(O)cc4CC[C@H]3[C@@H]1CC[C@@H]2O [17beta-Estradiol]	0.999	0.932	0.591	–	–
C[C@@H]1C[C@H]2[C@@H]3CCC4=CC(=O)C=C[C@]4(C)[C@@]3(F)[C@@H](O)C[C@]2(C)[C@@]1(O)C(=O)COP(=O)([O-])[O-].[Na+].[Na+] [Dexamethasone sodium phosphate]	1.15	1.09	1.2	0.968	–
CCCCCCCCCCCCc1ccccc1 [Dodecylbenzene]	1.06	1.03	1.08	0.984	–
Cc1nc(-c2ccc3c(c2)CCN(CCC2CCC(NC(=O)/C=C/c4ccc(F)cc4)CC2)CC3)no1.Cl (stereo unspecified)	1.22	0.948	0.916	0.983	–
CN1CCC[C@H]1c1cccnc1 [Nicotine]	1.15	1.19	1.12	1.18	–
Oc1ccc(O)cc1 [Hydroquinone]	0.941	0.865	0.902	0.377	–
NC(=O)N1C(=O)C(C(=O)c2cc(Cl)cs2)c2cc(F)c(Cl)cc21 (stereo unspecified)	0.988	0.996	1.38	1.26	–
COC(=O)CC(=O)OC [Dimethyl malonate]	1.02	1.16	0.907	1.28	–
CC1CCC(NC(=O)N(CCCl)N=O)CC1 (stereo unspecified) [Semustine]	0.921	0.986	0.864	0.475	1.09
COc1ccc([N+](=O)[O-])cc1N [2-Methoxy-5-nitroaniline]	0.964	0.988	1.04	1.14	–
CCCCC(CC)COP(=O)(OCC(CC)CCCC)OCC(CC)CCCC (stereo unspecified) [Tris(2-ethylhexyl) phosphate]	0.978	1.17	1.11	0.917	–
C1N2CN3CN1CN(C2)C3 [Methenamine]	1.17	1.16	1.23	1.71	–
CC(C)=CCCC(C)CCO (stereo unspecified) [Citronellol]	1.07	0.904	1.18	1.64	–

SMILES	Wnt reporter firefly/Renilla luciferase ratio (concentration: 0.1 uM)	Wnt reporter firefly/Renilla luciferase ratio (concentration: 1 uM)	Wnt reporter firefly/Renilla luciferase ratio (concentration: 10 uM)	Wnt reporter firefly/Renilla luciferase ratio (concentration: 100 uM)	Wnt reporter firefly/Renilla luciferase ratio (concentration: 0.01 uM)
CN(C)[C@@H]1C(O)=C(C(N)=O)C(=O)[C@@]2(O)C(O)=C3C(=O)c4c(O)cccc4[C@@](C)(O)[C@H]3[C@H](O)[C@@H]12.Cl [Oxytetracycline hydrochloride]	1.09	1.03	0.562	0.0778	–
c1ccc2ncccc2c1 [Quinoline]	0.857	1.13	1.43	1.26	–
c1ccc2c(c1)-c1cccc3c1c-2cc1ccccc13 [Benzo(b)fluoranthene]	1.22	1.22	1.45	1.45	–
CCOC(=O)c1ccc(O)cc1 [Ethylparaben]	0.886	0.966	0.941	0.734	–
CN(C)[C@@H]1C(O)=C(C(N)=O)C(=O)[C@@]2(O)C(O)=C3C(=O)c4c(O)cccc4[C@@](C)(O)[C@H]3[C@H](O)[C@@H]12.O.O [Oxytetracycline dihydrate]	2.3	1.22	1.34	0.951	1.55
O=S(=O)([O-])c1ccc(/N=N/c2c(O)ccc3cc(S(=O)(=O)[O-])ccc23)cc1.[Na+].[Na+] [FD&C Yellow 6]	1.08	0.966	1.22	2.05	–
CC(C)NCC(O)c1ccc(O)c(O)c1.Cl (stereo unspecified) [Isoproterenol hydrochloride]	1.1	1.23	1.15	0.309	–
C[C@]12CC[C@@H]3c4ccc(O)cc4CC[C@H]3[C@@H]1CC[C@H]2O [17alpha-Estradiol]	0.699	1.04	0.715	–	–
CN(C)[C@@H]1C(O)=C(C(N)=O)C(=O)[C@@]2(O)C(O)=C3C(=O)c4c(O)cccc4[C@@](C)(O)[C@H]3C[C@@H]12 [Tetracycline]	1.15	1.17	1.43	0.703	–
c1ccc(Nc2ccccc2)cc1 [Diphenylamine]	1.08	1.19	1.18	1.24	1.05
CC(C)CCO [Isopentyl alcohol]	1.15	0.978	1.1	1.03	–
CC(C)(c1cc(Br)c(O)c(Br)c1)c1cc(Br)c(O)c(Br)c1 [3,3',5,5'-Tetrabromobisphenol A]	1.05	0.95	1.03	0.332	–
O=C1c2c(O)cccc2Cc2cccc(O)c21 [Anthralin]	0.825	1.04	1.46	0.798	–
COc1ccc(C(=O)Nc2nc3ccccc3c(NCc3ccccc3)c2C#N)cc1	1.27	1.14	0.744	0.357	–
CC(C)c1cccc(C(C)C)c1 [1,3-Diisopropylbenzene]	1.14	0.929	1.33	1.5	–
CCN(CC)CCNc1ccc(CNC=O)c2sc3ccc(OC)cc3c(=O)c12	1.79	0.887	0.373	–	–
O=c1c(-c2ccc(O)cc2)coc2cc(O)cc(O)c12 [Genistein]	1.45	1.16	0.958	0.631	1.71
Cc1occc1C(=O)Nc1ccc(C(=O)N2CCC(F)(F)/C(=C\C(=O)N3CCC(N4CCCCC4)CC3)c3ccccc32)cc1.Cc1occc1C(=O)Nc1ccc(C(=O)N2CCC(F)(F)/C(=C\C(=O)N3CCC(N4CCCCC4)CC3)c3ccccc32)cc1.O=C(O)/C=C/C(=O)O	1.22	0.982	0.94	–	–
Cc1ccc2ncccc2c1 [6-Methylquinoline]	0.931	0.836	1.29	1.81	–
Cl.NCC1(Cc2noc(=O)[nH]2)CCCCC1	0.992	0.928	0.857	1.16	–

Reference: the supplement of paper PMC9254222
